Inconclusive results are not listed. Calls of active or inactive are those of the source. How the source made its calls: active means hit-call score of the fitted dose curve at least 0.9, where 1 is the maximum; inconclusive means response in the unintended direction; inactive means score below 0.9.

Here are results for four compounds from PubChem BioAssay (EPA / NIEHS).

The nature of experiment [1]: ATG_M_32_XSP1: Attagene TRANS-FACTORIAL Multi-Species (XSP1) HepG2 Assay for M32 Transcription Factor (Internal Marker) (AID 2283799). Summed up: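 Reporter transcripts from the M32 internal-control unit measured by RT-PCR, FAM labelling, HpaI digestion and capillary electrophoresis after 24 h compound exposure of transfected HepG2, 3 nM 6-alpha-fluorotestosterone included; DMSO baseline, positive-direction fit.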

The target in experiment [2] is Peroxisome proliferator-activated receptor gamma (Homo sapiens) (UniProt P37231). The experiment is described as follows: ATG_hPPARg_XSP1: Attagene TRANS-FACTORIAL Multi-Species (XSP1) HepG2 Assay for human Peroxisome Proliferator-activated Receptor gamma (PPARg) (AID 2283800). Summed up: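 Reporter mRNA induction, measured by RT-PCR with capillary electrophoresis 24 h after dosing, scored as gain over DMSO. Transfected HepG2 cells express exogenous NR-Gal4 chimeras driving GAL4-UAS reporters; medium includes 3 nM 6-alpha-fluorotestosterone.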

Experiment [3] relates to zebrafish Peroxisome Proliferator-activated Receptor gamma (PPARg), gene 557037. The experiment is described as follows: ATG_zfPPARg_XSP1: Attagene TRANS-FACTORIAL Multi-Species (XSP1) HepG2 Assay for zebrafish Peroxisome Proliferator-activated Receptor gamma (PPARg) (AID 2283801). Summed up: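 Trans-activation readout of chimeric zebrafish PPARg–GAL4 in transiently transfected human HepG2 cells, 24 h chemical exposure (medium includes 3 nM 6-alpha-fluorotestosterone). Reporter transcripts measured by RT-PCR and capillary electrophoresis, fitted as gain over DMSO.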

The target of experiment [4] is mouse Peroxisome Proliferator-activated Receptor gamma (PPARg), Pparg (gene 19016) (UniProt P37238). Description: ATG_mPPARg_XSP1: Attagene TRANS-FACTORIAL Multi-Species (XSP1) HepG2 Assay for mouse Peroxisome Proliferator-activated Receptor gamma (PPARg) (AID 2283802). In short, it runs like this: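 Readout is reporter mRNA induction, measured by RT-PCR with 6-FAM labelling, HpaI digestion and capillary electrophoresis, 24 h post-dose relative to DMSO. Transient multi-reporter transfection of human HepG2 with mouse PPARg–GAL4 fusion; 3 nM 6-alpha-fluorotestosterone included.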
Sequence of mouse Peroxisome Proliferator-activated Receptor gamma (PPARg), Pparg (gene 19016) (P37238 whole entry, looked up, the tested form may be a part): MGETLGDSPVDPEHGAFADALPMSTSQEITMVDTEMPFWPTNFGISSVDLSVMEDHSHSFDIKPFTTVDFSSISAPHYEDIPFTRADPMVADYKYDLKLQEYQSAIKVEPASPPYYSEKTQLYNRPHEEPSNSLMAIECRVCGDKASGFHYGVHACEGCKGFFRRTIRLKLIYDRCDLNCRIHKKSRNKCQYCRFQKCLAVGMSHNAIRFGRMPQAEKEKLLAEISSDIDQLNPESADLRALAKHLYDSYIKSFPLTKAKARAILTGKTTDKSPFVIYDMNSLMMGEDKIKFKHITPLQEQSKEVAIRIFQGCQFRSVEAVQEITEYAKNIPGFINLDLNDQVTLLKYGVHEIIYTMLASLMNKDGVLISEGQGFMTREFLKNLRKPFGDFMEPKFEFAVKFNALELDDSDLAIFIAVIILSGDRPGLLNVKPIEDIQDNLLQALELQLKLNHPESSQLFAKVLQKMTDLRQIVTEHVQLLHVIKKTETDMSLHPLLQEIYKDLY

Experiment [5] concerns the target Nuclear receptor subfamily 1 group I member 2 (Mus musculus) (UniProt O54915). Description: ATG_mPXR_XSP1: Attagene TRANS-FACTORIAL Multi-Species (XSP1) HepG2 Assay for mouse Pregnane X Receptor (PXR) (AID 2283803). Summed up:
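Transiently transfected HepG2 cells expressing a receptor-Gal4 chimera drive a GAL4-UAS reporter; 3 nM 6-alpha-fluorotestosterone included. Reporter mRNA read 24 h post-dose by RT-PCR and capillary electrophoresis; gain of signal relative to DMSO.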

The target of experiment [6] is human Thyroid hormone Receptor alpha (TRa), THRA (gene 7067) (UniProt P10827). Description: ATG_hTRa_XSP1: Attagene TRANS-FACTORIAL Multi-Species (XSP1) HepG2 Assay for human Thyroid hormone Receptor alpha (TRa) (AID 2283805). Summed up: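 Reporter transcripts from the human TRa-Gal4 TRANS unit quantified by RT-PCR, fluorescent labeling and capillary electrophoresis after 24 hours of chemical exposure in transfected HepG2 cells; medium contains 3 nM 6-alpha-fluorotestosterone. Positive direction fit against DMSO.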

Experiment [7] deals with zebrafish Thyroid Hormone Receptor alpha (TRa), thraa (gene 30670) (UniProt Q98867). Description: ATG_zfTRa_XSP1: Attagene TRANS-FACTORIAL Multi-Species (XSP1) HepG2 Assay for zebrafish Thyroid Hormone Receptor alpha (TRa) (AID 2283807). In short, it runs like this: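 Reporter transcripts driven by a chimeric zebrafish TRa–Gal4 protein were measured by RT-PCR with fluorescent labelling and capillary electrophoresis. These came from transiently transfected HepG2 cells after 24 h chemical exposure, with 3 nM 6-alpha-fluorotestosterone added; baseline was DMSO.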
Sequence of zebrafish Thyroid Hormone Receptor alpha (TRa), thraa (gene 30670) (Q98867 whole entry, looked up, the tested form may be a part): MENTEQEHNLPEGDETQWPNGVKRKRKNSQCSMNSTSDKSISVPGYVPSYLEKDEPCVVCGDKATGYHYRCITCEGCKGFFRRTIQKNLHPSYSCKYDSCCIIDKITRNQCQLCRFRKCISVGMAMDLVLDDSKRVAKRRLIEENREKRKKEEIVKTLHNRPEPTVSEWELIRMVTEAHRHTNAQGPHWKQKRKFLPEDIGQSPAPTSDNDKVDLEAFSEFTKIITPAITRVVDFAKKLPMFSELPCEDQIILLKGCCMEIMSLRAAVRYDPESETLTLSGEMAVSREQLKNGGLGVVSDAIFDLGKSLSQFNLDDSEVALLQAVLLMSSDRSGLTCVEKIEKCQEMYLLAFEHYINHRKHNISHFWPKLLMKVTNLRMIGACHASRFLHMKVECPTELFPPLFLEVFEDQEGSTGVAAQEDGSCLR

The target in experiment [8] is human Thyroid hormone Receptor beta (TRb), THRB (gene 7068) (UniProt P10828). The experiment is described as follows: ATG_hTRb_XSP1: Attagene TRANS-FACTORIAL Multi-Species (XSP1) HepG2 Assay for human Thyroid hormone Receptor beta (TRb) (AID 2283808). Summed up: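 Readout is reporter mRNA induction measured by RT-PCR, fluorescent labelling and capillary electrophoresis, fitted upward relative to DMSO. Transiently transfected human HepG2 cells expressing NR-Gal4 chimeras were dosed for 24 h, medium containing 3 nM 6-alpha-fluorotestosterone.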
Sequence of human Thyroid hormone Receptor beta (TRb), THRB (gene 7068) (P10828 whole entry, looked up, the tested form may be a part): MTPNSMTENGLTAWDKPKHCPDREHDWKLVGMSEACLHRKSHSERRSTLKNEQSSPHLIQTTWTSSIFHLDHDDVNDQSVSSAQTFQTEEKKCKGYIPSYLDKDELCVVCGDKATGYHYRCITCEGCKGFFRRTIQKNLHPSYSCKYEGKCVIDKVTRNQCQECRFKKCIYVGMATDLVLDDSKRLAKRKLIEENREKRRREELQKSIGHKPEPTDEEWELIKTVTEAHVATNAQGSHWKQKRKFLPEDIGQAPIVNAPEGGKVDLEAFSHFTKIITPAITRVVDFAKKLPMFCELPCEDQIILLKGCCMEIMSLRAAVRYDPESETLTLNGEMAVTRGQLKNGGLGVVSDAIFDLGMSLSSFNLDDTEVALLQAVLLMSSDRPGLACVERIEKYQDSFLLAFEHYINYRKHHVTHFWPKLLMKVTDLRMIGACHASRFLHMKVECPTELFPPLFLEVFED

Experiment [9] has as its target zebrafish Thyroid Hormone Receptor beta (TRb), thrb (gene 30607) (UniProt Q9PVE4). The experiment is described as follows: ATG_zfTRb_XSP1: Attagene TRANS-FACTORIAL Multi-Species (XSP1) HepG2 Assay for zebrafish Thyroid Hormone Receptor beta (TRb) (AID 2283809). In short, it runs like this:
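HepG2 cells transiently transfected with multiplexed GAL4-UAS reporter units expressing chimeric zebrafish TRb–Gal4. Dosed 24 h with 3 nM 6-alpha-fluorotestosterone present; reporter mRNA measured by RT-PCR, HpaI digestion and capillary electrophoresis; gain of signal versus DMSO.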

Experiment [10] is described as follows: ATG_XTT_Cytotoxicity_XSP1: Cytotoxicity Assessment in the Attagene TRANS-FACTORIAL Multi-Species (XSP1) HepG2 Assay (AID 2283810). Summed up:
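XTT viability readout taken at 24 hours post-dosing in HepG2 liver cells co-treated with 3 nM 6-alpha-fluorotestosterone. Signal loss relative to DMSO controls reflects cytotoxicity.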

The subject of experiment [11] is turtle Estrogen Receptor (ERa), gene 101933533. Description: ATG_trERa_XSP2: Attagene TRANS-FACTORIAL Multi-Species (XSP2) HepG2 Assay for turtle Estrogen Receptor (ERa) (AID 2283812).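 Further: actives raise reporter signal above DMSO so AC50 reflects agonist activity.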 In short, it runs like this: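 Readout is reporter mRNA quantified by RT-PCR with capillary electrophoresis after 24 h compound exposure, increase relative to DMSO. Uses transiently transfected human HepG2 liver cells carrying a chimeric turtle ERa-Gal4 receptor driving GAL4-UAS reporters.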

The target of experiment [12] is Estrogen receptor beta (Homo sapiens) (UniProt Q92731). The experiment is described as follows: ATG_hERb_XSP2: Attagene TRANS-FACTORIAL Multi-Species (XSP2) HepG2 Assay for human Estrogen Receptor (ERb) (AID 2283813).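 Further: actives raise reporter mRNA above DMSO so AC50 reflects agonist induction.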 In short, it runs like this: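 Transient TRANS reporter system in HepG2: after 24 h of chemical, RNA is reverse-transcribed, reporter cDNA amplified, FAM-labelled and sized by capillary electrophoresis. Induction of the human ERb-Gal4 reporter is measured relative to DMSO.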
Sequence of Estrogen receptor beta (Homo sapiens) (Q92731 whole entry, looked up, the tested form may be a part): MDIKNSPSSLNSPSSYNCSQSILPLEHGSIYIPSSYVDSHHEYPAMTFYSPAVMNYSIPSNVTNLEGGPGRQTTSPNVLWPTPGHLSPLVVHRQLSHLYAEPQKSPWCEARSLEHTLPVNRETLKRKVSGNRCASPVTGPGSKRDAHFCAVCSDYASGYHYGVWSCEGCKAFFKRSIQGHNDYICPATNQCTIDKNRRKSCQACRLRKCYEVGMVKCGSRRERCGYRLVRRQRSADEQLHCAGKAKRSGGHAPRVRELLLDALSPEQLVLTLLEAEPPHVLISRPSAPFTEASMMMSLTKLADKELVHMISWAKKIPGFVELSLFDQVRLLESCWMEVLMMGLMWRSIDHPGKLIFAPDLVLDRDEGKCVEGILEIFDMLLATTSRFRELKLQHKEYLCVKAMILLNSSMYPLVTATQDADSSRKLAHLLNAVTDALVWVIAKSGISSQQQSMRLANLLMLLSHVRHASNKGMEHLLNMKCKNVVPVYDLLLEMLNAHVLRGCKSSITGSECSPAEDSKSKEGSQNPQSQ

Experiment [13] relates to turtle Androgen Receptor (AR), gene 101947425. Description: ATG_trAR_XSP2: Attagene TRANS-FACTORIAL Multi-Species (XSP2) HepG2 Assay for turtle Androgen Receptor (AR) (AID 2283815). Summed up: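 Reporter transcripts were quantified via RT-PCR and capillary electrophoresis and fitted upward against DMSO. Transiently transfected human HepG2 cells carrying NR-Gal4 chimeras were exposed 24 h, with 3 nM 6-alpha-fluorotestosterone plus 1.5 nM norgestrel added.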

Experiment [14] concerns the target chicken Estrogen Receptor (ERa), ESR1 (gene 396099) (UniProt P06212). Description: ATG_chERa_XSP2: Attagene TRANS-FACTORIAL Multi-Species (XSP2) HepG2 Assay for chicken Estrogen Receptor (ERa) (AID 2283817).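 Further: actives raise reporter signal above DMSO so AC50 reflects ER activation.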 Summed up: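 Readout: fluorescent reporter-transcript fragments resolved by capillary electrophoresis after RT-PCR and HpaI cut. Chicken ERa-Gal4 fusion in transiently transfected HepG2, dosed for 24 h; activity taken as increase over DMSO baseline.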

Experiment [15] is described as follows: ATG_M_19_XSP1: Attagene TRANS-FACTORIAL Multi-Species (XSP1) HepG2 Assay for M19 Transcription Factor (Internal Marker) (AID 2283798). In short, it runs like this:
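Readout is reporter mRNA induction quantified via RT-PCR, 6-FAM labeling, HpaI digestion and capillary electrophoresis, fitted in the positive direction versus DMSO baseline. Transfected HepG2 cells exposed 24 h, medium including 3 nM 6-alpha-fluorotestosterone.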

The target in experiment [16] is GAL4 Transcription Factor (Internal Marker), GAL4 (gene 855828) (UniProt P04386). Description: ATG_GAL4_XSP2: Attagene TRANS-FACTORIAL Multi-Species (XSP2) HepG2 Assay for GAL4 Transcription Factor (Internal Marker) (AID 2283814).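 Further: GAL4 reporter mRNA background control in MRTU transfected cells not a receptor target.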 Summed up:
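Background-control readout: gain-of-signal fitted against DMSO. After 24 h exposure of transfected HepG2 (MRTU, GAL4-UAS reporters; 3 nM 6-alpha-fluorotestosterone, 1.5 nM norgestrel present), transcripts quantified by RT-PCR and capillary electrophoresis fluorescence.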

In experiment [17] the target is zebrafish Estrogen Receptor (ER1), esr1 (gene 259252) (UniProt P57717). The experiment is described as follows: ATG_zfER1_XSP2: Attagene TRANS-FACTORIAL Multi-Species (XSP2) HepG2 Assay for zebrafish Estrogen Receptor (ER1) (AID 2283816). Summed up:
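After 24 h compound exposure, RNA from transfected HepG2 cells was reverse-transcribed and reporter transcripts resolved by capillary electrophoresis. The TRANS format reads exogenous zebrafish ER1-Gal4 chimera activity on GAL4-UAS elements; gain of signal against DMSO.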

Experiment [18] deals with zebrafish Estrogen Receptor (ER2a), gene 317734. Description: ATG_zfER2a_XSP2: Attagene TRANS-FACTORIAL Multi-Species (XSP2) HepG2 Assay for zebrafish Estrogen Receptor (ER2a) (AID 2283818).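 Further: hits raise reporter mRNA so AC50 reflects activation of zebrafish ER2a.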 Summed up: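 Multiplexed trans-reporter readout: RT-PCR then capillary electrophoresis of reporter transcripts after 24 h compound treatment. Human HepG2 carries transfected zebrafish ER2a-Gal4 chimera; 3 nM 6-alpha-fluorotestosterone plus 1.5 nM norgestrel present. Induction scored against DMSO.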

The target in experiment [19] is frog Thyroid hormone Receptor alpha (TRa), thra-a (gene 397942) (UniProt P15204). The experiment is described as follows: ATG_frTRa_XSP1: Attagene TRANS-FACTORIAL Multi-Species (XSP1) HepG2 Assay for frog Thyroid hormone Receptor alpha (TRa) (AID 2283804). Summed up: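 Reporter transcript induction, measured by RT-PCR with 6-FAM labelling and capillary electrophoresis, 24 hr after dosing transiently transfected HepG2 cells expressing a frog TRa-GAL4 fusion; medium contained 3 nM 6-alpha-fluorotestosterone; increase over DMSO scored.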

For experiment [20], the system named is turtle Thyroid Hormone Receptor, alpha (TRa), gene 101949057. Description: ATG_trTRa_XSP1: Attagene TRANS-FACTORIAL Multi-Species (XSP1) HepG2 Assay for turtle Thyroid Hormone Receptor, alpha (TRa) (AID 2283806). Summed up: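 After 24 h chemical exposure, reporter transcripts were measured by RT-PCR with fluorescent primer extension, HpaI digestion and capillary electrophoresis. Cells were transiently transfected HepG2 expressing exogenous NR-Gal4 chimeras; medium contained 3 nM 6-alpha-fluorotestosterone; fitted upward relative to DMSO.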

Sequence of chicken Estrogen Receptor (ERa), ESR1 (gene 396099) (P06212 whole entry, looked up, the tested form may be a part): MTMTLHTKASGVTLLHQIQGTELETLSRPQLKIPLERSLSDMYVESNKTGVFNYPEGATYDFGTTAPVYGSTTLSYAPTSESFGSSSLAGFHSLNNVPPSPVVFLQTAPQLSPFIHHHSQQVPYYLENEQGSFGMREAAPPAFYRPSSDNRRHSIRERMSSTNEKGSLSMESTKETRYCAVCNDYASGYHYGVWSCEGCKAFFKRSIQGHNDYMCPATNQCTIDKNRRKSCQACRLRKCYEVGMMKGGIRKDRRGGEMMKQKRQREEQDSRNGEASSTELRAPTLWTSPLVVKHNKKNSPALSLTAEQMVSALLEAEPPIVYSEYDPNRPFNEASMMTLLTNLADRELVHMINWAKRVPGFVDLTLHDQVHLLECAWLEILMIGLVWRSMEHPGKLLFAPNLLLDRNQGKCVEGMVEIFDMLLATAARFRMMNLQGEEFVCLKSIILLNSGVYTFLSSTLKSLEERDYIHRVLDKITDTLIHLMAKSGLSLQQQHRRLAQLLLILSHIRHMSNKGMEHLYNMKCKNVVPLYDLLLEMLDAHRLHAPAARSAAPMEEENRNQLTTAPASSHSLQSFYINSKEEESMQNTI
Sequence of zebrafish Thyroid Hormone Receptor beta (TRb), thrb (gene 30607) (Q9PVE4 whole entry, looked up, the tested form may be a part): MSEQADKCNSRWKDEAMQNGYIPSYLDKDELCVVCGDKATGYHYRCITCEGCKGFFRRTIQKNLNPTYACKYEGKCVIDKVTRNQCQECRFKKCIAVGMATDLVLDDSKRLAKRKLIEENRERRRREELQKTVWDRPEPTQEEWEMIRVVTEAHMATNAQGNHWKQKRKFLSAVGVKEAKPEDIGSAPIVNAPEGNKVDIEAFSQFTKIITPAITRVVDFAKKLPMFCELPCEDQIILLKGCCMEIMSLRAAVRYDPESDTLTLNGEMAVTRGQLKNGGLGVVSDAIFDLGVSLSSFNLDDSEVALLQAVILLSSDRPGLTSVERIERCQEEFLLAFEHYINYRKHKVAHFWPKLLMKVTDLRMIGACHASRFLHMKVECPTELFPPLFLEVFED
Sequence of zebrafish Estrogen Receptor (ER1), esr1 (gene 259252) (P57717 whole entry, looked up, the tested form may be a part): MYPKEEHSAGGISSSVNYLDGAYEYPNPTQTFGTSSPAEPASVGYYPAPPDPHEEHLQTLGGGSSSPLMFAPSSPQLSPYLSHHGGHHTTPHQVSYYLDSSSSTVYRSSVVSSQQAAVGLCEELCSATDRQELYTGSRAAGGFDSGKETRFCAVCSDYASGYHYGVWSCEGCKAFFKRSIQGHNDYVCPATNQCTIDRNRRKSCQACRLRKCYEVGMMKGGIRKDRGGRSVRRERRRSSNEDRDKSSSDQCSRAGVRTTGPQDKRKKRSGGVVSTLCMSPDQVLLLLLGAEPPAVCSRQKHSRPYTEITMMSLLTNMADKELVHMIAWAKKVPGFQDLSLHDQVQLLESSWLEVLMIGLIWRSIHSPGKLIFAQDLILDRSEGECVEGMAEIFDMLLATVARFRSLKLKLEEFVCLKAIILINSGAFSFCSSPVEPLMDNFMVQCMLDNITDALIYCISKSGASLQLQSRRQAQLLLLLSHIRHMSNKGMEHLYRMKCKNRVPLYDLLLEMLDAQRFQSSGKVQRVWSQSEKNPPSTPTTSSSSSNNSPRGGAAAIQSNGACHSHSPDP
Sequence of Nuclear receptor subfamily 1 group I member 2 (Mus musculus) (O54915 whole entry, looked up, the tested form may be a part): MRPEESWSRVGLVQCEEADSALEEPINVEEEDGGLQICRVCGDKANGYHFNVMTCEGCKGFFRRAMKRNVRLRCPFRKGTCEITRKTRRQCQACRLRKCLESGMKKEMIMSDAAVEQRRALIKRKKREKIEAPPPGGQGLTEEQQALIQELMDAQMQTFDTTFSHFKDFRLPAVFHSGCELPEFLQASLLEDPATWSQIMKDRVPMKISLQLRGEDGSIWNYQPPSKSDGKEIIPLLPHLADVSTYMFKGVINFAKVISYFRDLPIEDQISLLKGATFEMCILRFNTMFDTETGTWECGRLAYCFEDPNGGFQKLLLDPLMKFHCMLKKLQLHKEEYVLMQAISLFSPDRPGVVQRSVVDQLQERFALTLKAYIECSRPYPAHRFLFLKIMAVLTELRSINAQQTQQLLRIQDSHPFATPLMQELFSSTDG
Sequence of GAL4 Transcription Factor (Internal Marker), GAL4 (gene 855828) (P04386 whole entry, looked up, the tested form may be a part): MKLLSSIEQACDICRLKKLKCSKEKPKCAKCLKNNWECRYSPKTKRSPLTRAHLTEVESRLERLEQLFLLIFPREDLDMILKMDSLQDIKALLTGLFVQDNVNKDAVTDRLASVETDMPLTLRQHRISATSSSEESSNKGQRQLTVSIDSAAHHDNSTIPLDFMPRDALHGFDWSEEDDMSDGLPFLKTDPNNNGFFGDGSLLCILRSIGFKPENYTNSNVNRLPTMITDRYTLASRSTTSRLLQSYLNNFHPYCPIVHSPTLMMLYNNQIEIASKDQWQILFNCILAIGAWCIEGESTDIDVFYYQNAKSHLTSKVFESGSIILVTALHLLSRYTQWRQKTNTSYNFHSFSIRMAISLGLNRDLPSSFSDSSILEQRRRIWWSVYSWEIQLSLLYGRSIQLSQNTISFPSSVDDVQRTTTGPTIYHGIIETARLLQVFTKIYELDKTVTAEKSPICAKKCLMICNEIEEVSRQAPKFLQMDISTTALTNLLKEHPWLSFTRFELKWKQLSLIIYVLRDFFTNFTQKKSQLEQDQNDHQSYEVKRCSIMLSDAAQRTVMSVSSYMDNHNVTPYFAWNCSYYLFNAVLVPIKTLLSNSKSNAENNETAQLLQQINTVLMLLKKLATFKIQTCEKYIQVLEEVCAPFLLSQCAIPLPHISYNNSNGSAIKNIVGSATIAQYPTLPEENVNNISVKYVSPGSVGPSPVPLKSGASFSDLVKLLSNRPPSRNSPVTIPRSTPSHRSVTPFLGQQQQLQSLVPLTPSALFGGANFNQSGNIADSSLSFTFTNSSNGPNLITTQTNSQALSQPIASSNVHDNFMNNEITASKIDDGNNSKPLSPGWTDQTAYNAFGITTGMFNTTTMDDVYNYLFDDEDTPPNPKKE

In the case of `CCCCCOC(=O)c1ccccc1C(=O)OCCCCC`, the compound was classed as inactive in [1], in [3], in [6], in [7], in experiment [8] and in experiment [9]. Besides, the call in experiment [10], in experiment [11], in [12], in [13] and in experiment [14] was inactive. Also, the AC50 in experiment [2] was 31.9 µM (active); in experiment [4], 37.6 µM (active); in [5], 5.96 µM (active).
As for `Clc1ccc(C(c2ccc(Cl)cc2)C(Cl)Cl)cc1`, the compound was classed as inactive in [15], in experiment [1], in experiment [3], in [7], in [16] and in experiment [17]. Further, the AC50 in experiment [4] was 50.3 µM (active); in experiment [5], 24.6 µM (active); in [10] it was 100 µM (active); in [11], 11.6 µM (active); in experiment [14], 2.47 µM (active); in experiment [18] it was 2.85 µM (active).
As for `Clc1ccc(C(c2ccc(Cl)cc2)C(Cl)(Cl)Cl)cc1`, the call in [15], in experiment [1], in [19], in experiment [20], in [9] and in [10] was inactive. In addition, the call in experiment [12] was inactive. Further, the AC50 is 100 µM (active) in experiment [3]; 67.5 µM (active) in experiment [4]; 2.67 µM (active) in [5]; 100 µM (active) in experiment [17]; 22 µM (active) in experiment [18].
For `CCCCOC(=O)c1ccccc1C(=O)OCc1ccccc1`, the compound was classed as inactive in [15], in [1], in experiment [3], in experiment [7], in experiment [9] and in experiment [10]. For the same compound, the result in experiment [12], in [16], in experiment [13] and in experiment [17] was inactive. The concentration at half-maximal activity (AC50) in experiment [4] is 9.86 µM (active); in experiment [5] it was 3.81 µM (active); in experiment [11] it was 61.1 µM (active); in experiment [14] it was 46.7 µM (active); in experiment [18] it was 43.1 µM (active).

Broadly, the AC50 is the concentration at which the activity in the assay is half-maximal.
